In the supplement of paper PMC11219838:

The compounds below were run on Caenorhabditis elegans L1 (N2) (assay: survival and reproduction score of C. elegans L1 (0: 0-10 living worms, 1: 11-20, 2: 21-50, 3: >50, 4: overgrown) (score 0-4); higher = more worms, less nematicidal, active = 1 or less; extreme values may be limits of the assay). Conditions: 60 µM; 6 days; temperature: 20 °C.
Summary of the method: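 Synchronized C. elegans N2 L1s (about 20 per well) were grown in 96-well plates in liquid NGM with E. coli HB101 and compound at 60 µM final (0.6% v/v DMSO), shaken sealed at 200 rpm and 20 °C for 6 days. The ordinal score for survival and reproduction counted living worms per well under a dissection microscope. The scale ran 0 (0–10 worms) to 4 (overgrown, starved), averaged over two biological replicates.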

Row | SMILES | survival and reproduction score
1 | Cc1cc(C)cc(-c2nc(-c3ccc(Cl)cc3)no2)c1 | 4 (inactive)
2 | Clc1ccc(SCc2nc(-c3ccccn3)no2)cc1 | 0.5 (active)
3 | COc1cccc(OCc2nc(-c3cccc(Br)c3)no2)c1 | 4 (inactive)
4 | COc1ccc(OC(C)c2nc(-c3ccccn3)no2)cc1 (centres undefined) | 4 (inactive)
5 | Cc1ccccc1OCc1nc(-c2ccc(Br)cc2)no1 | 4 (inactive)
6 | Cc1cccc(-c2noc(C3CCCCC3)n2)c1 | 3.5 (inactive)
7 | CC(C)c1ccc(OCc2nc(-c3ccncc3)no2)c(Br)c1 | 4 (inactive)
8 | CCOC(=O)c1ccc(OCc2nc(-c3cccs3)no2)cc1 | 4 (inactive)
9 | Cc1cnnn1-c1ccc(-c2nc(-c3ccc(Cl)cc3)no2)cc1 | 4 (inactive)
10 | Brc1cccc(-c2nc(-c3ccncc3)no2)c1 | 1 (active)
11 | c1ccc(COc2cccc(-c3nc(-c4cccnc4)no3)c2)cc1 | 2.5 (inactive)
12 | CCC(=O)Nc1ccccc1-c1nc(-c2cccnc2)no1 | 4 (inactive)
13 | CC(C)(C)c1ccc(-c2nnc(SCC(=O)c3ccc(F)cc3)o2)cc1 | 4 (inactive)
14 | Clc1ccccc1OCc1nc(-c2ccccn2)no1 | 4 (inactive)
15 | Cc1ccccc1-c1nc(-c2ccccc2Cl)no1 | 0 (active)
16 | Cc1ccc(-c2nc(-c3ccc4c(c3)OCO4)no2)cc1 | 4 (inactive)
17 | Cc1cccc(-c2nc(-c3ccc4c(c3)OCO4)no2)c1 | 4 (inactive)
18 | Cc1cccc(NC(=O)CSc2nnc(-c3ccncc3)o2)c1C | 4 (inactive)
19 | C(=C\c1ccccc1)/CSc1nnc(-c2ccncc2)o1 | 4 (inactive)
20 | Clc1cccc(-c2nc(-c3ccccc3Cl)no2)c1 | 4 (inactive)

Row | SMILES | survival and reproduction score
21 | COc1ccc(C(=O)CSc2nnc(-c3cccc(Br)c3)o2)cc1 | 4 (inactive)
22 | Fc1ccc(-c2noc(-c3ccc(Cl)cc3)n2)cc1 | 1 (active)
23 | O=C(CSc1nnc(-c2cccc(Cl)c2)o1)Nc1ccccc1 | 4 (inactive)
24 | CC(=O)Nc1ccc(C(=O)CSc2nnc(-c3cccc(Br)c3)o2)cc1 | 4 (inactive)
25 | COc1ccc(Cl)cc1-c1noc(-c2ccccc2C)n1 | 4 (inactive)
26 | COc1ccccc1OCc1nc(-c2cccc(Br)c2)no1 | 4 (inactive)
27 | Cc1ccc(-c2noc(COc3ccccc3C)n2)cc1 | 4 (inactive)
28 | Brc1ccc(-c2nc(-c3cccnc3)no2)cc1 | 0 (active)
29 | COc1ccc(-c2noc(-c3cccc(Br)c3)n2)cc1 | 4 (inactive)
30 | Ic1ccccc1-c1nc(-c2cccnc2)no1 | 3.5 (inactive)
31 | Cc1ccc(OCc2nc(-c3ccc(Cl)cc3)no2)cc1 | 4 (inactive)
32 | Cc1cccc(-c2noc(-c3ccccc3Br)n2)c1 | 3.5 (inactive)
33 | c1ccc(CSc2nnc(-c3ccccc3)o2)cc1 | 0 (active)
34 | Brc1cccc(-c2nnc(SCc3ccccc3)o2)c1 | 4 (inactive)
35 | Clc1ccc(-c2nc(-c3cccnc3)no2)c(Cl)c1 | 2 (inactive)
36 | O=C(CSc1nnc(-c2ccco2)o1)Nc1cccc(Cl)c1Cl | 4 (inactive)
37 | COc1cccc(-c2noc(COc3ccccc3C)n2)c1 | 4 (inactive)
38 | COc1ccc(-c2noc(-c3ccccc3Cl)n2)cc1 | 4 (inactive)
39 | CCOc1nc(-c2ccc(C)cc2)ccc1-c1noc(-c2ccncc2)n1 | 4 (inactive)
